# Experimental data published in PubChem BioAssay (NCI).
# This is part of a sample that, as a whole, favours compounds with a hit. Of some 83,000 tested, about 20% had one in any assay.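 A percent growth of 40 corresponds to 60% growth inhibition; 0 means no net growth; -100 means all cells died. Active threshold: below 10.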 A number with no mark means an inactive call. Activity calls are given as the source filed them.
# Legend:
# Assay in all cases: NCI-60 one-dose screen, 48 h (100 = growth as untreated, 0 = no growth, -100 = all killed)
# [1] = test system: NCI-H226 lung; settings: 10 µM unless noted
# [2] = test system: NCI-H322M lung; settings: 10 µM unless noted
# [3] = test system: HOP-62 NSCLC; settings: 10 µM unless noted
# [4] = test system: NCI-H460 lung; settings: 10 µM unless noted
# [5] = test system: HOP-92 NSCLC; settings: 10 µM unless noted
# [6] = test system: NCI-H522 lung; settings: 10 µM
# [7] = test system: 786-0 renal; settings: 10 µM unless noted
# [8] = test system: COLO 205 colon; settings: 10 µM unless noted
# [9] = test system: DU-145 prostate; settings: 10 µM unless noted
# [10] = test system: MALME-3M melanoma; settings: 10 µM unless noted
# [11] = test system: MDA-MB-231 breast; settings: 10 µM unless noted
# [12] = test system: SF-268 CNS; settings: 10 µM unless noted
# [13] = test system: SF-295 CNS; settings: 10 µM unless noted
# [14] = test system: SF-539 CNS; settings: 10 µM unless noted
# [15] = test system: M14 melanoma; settings: 10 µM unless noted
# [16] = test system: A549/ATCC NSCLC; settings: 10 µM unless noted
# [17] = test system: K-562 leukemia; settings: 10 µM unless noted
# [18] = test system: RXF 393 renal; settings: 10 µM unless noted
# [19] = test system: UACC-257 melanoma; settings: 10 µM unless noted
SMILES,growth [1],growth [2],growth [3],growth [4],growth [5],growth [6],growth [7],growth [8],growth [9],growth [10],growth [11],growth [12],growth [13],growth [14],growth [15],growth [16],growth [17],growth [18],growth [19]
CCN(CC)c1ccc(/C=C/C(=O)c2cccc(NS(C)(=O)=O)c2)cc1,43.1%,89%,42.6%,42.3%,19.9%,4.67% (active),32.3%,62.3%,49.6%,76.2%,43%,61.5%,47.5%,40.6%,32.1%,,,,
CN(C)CCC(=O)Nc1ccc(-n2cc(-c3cccc(NC(=S)Nc4cccc(-c5cn(-c6ccc(NC(=O)CCN(C)C)cc6)nn5)c4)c3)nn2)cc1,,92.4%,105%,95.6%,101%,,101%,99.4%,115%,,107%,98.6%,65.3%,97.6%,112%,88.6%,18.6%,135%,117%
CC1c2ccccc2-c2ccccc2N1C (stereo unspecified),105%,101%,100%,105%,,87.5%,104%,107%,110%,99.4%,97.4%,105%,109%,50.2%,106%,,88.3%,116%,114%
Cc1ccc2nc(-c3ccc(N(C)C)c(Br)c3)cn2c1,98.4%,120%,,40.3%,126%,,87.8%,89.3%,93.7%,116%,92.9%,78.2%,90.5%,65.9%,78.6%,98.9%,29%,62.8%,90.7%
COC(=O)[C@H](CCCCNC(=O)OCc1ccccc1)NC(=O)[C@@H](NC(=O)Nc1cc(C(F)(F)F)cc(C(F)(F)F)c1)C(C)C,,19.9% [100 µM],-84.2% [100 µM] (active),-23.1% [100 µM] (active),-69.5% [100 µM] (active),,-91.7% [100 µM] (active),-12.8% [100 µM] (active),-82.2% [100 µM] (active),-61.4% [100 µM] (active),-87.8% [100 µM] (active),-85% [100 µM] (active),-65.5% [100 µM] (active),,-75.6% [100 µM] (active),45.1% [100 µM],-18.9% [100 µM] (active),-90.8% [100 µM] (active),-78.5% [100 µM] (active)
Cc1ncc(C(=O)Nc2ccc(CN3CCN(C)CC3)c(C(F)(F)F)c2)cc1C#Cc1cncc2ncccc12,46.7%,51%,59.4%,61%,60.3%,86.5%,-85.8% (active),32.2%,66.9%,0.477% (active),21.3%,57.7%,82.6%,67%,5.36% (active),,-10.7% (active),36.7%,
COc1ccc(Oc2ccccc2NC(=O)CNC(=O)c2cccc3ccccc23)cc1,61.4% [5 µM],45.5% [5 µM],31.5% [5 µM],11.9% [5 µM],52.1% [5 µM],,30.1% [5 µM],-20% [5 µM] (active),17.5% [5 µM],72.9% [5 µM],29.4% [5 µM],44.1% [5 µM],13.2% [5 µM],-21.5% [5 µM] (active),12.6% [5 µM],20.8% [5 µM],8.48% [5 µM] (active),10.3% [5 µM],48.6% [5 µM]
COC(=O)C1CCN(S(=O)(=O)c2ccc(-c3ccccc3)cc2)CC1,93.3%,116%,113%,110%,86.8%,99.8%,113%,108%,110%,122%,115%,102%,195%,101%,107%,,103%,,62.7%
CC(=O)[C@H]1CC[C@H]2[C@@H]3C[C@H](C)C4=CC(=O)CC[C@]4(C)[C@H]3C(=O)C[C@]12C,,117%,99.1%,107%,85.3%,,112%,94.3%,112%,109%,108%,96.6%,120%,98.5%,101%,98.7%,106%,103%,102%
COc1cc(OC)c2c(c1Cl)O[C@]1(C2=O)C(OCc2ccccc2)=CC(=O)C[C@H]1C,45.8%,36.4%,,6.23% (active),-16.7% (active),-24.7% (active),37.8%,-32.6% (active),14.7%,-42.4% (active),12.9%,21.3%,-58% (active),-16.4% (active),2.91% (active),,2.98% (active),0.23% (active),
C[C@]12CCC(=O)C=C1CC[C@H]1[C@@H]3C[C@@H](O)[C@](O)(C(=O)CO)[C@@]3(C)C[C@H](O)[C@@]12F,83.1%,128%,101%,93.4%,80.3%,,111%,103%,92.4%,87%,102%,85.5%,104%,91.9%,85.6%,63.1%,110%,137%,82.1%
COc1cc(/C=C/C(=O)c2c(C)n([O-])c3ccc(Cl)cc3[n+]2=O)cc(OC)c1OC,80.7%,90.5%,110%,64.3%,78.6%,,94.4%,86.8%,66.8%,78.7%,78.5%,74%,114%,96.9%,78.4%,71.7%,45.8%,42.6%,81.3%
O=C(COc1ccc(/C=C2\Oc3ccc4ccccc4c3C2=O)cc1)c1ccc(Cl)cc1,106%,102%,105%,110%,97.7%,61.9%,106%,124%,,110%,113%,97.6%,96.9%,93.1%,95%,,89.7%,,103%
CCOC(=O)CNC(=O)C1(NC(=O)CNC(=O)OCc2ccccc2)CCCC1,115%,109%,,112%,96.2%,,94.9%,120%,121%,,99.1%,107%,126%,92.2%,110%,89.8%,103%,135%,110%
CCCCN=C(N)c1ccc(OCCSCCOc2ccc(C(N)=NCCCC)cc2)cc1,59.2%,69.2%,67.7%,,40.1%,,82.5%,7.64% (active),55.3%,39.3%,58.7%,35.6%,-36.4% (active),55%,81.6%,19.5%,40.9%,92.6%,39.9%
N#CC(C#N)C(C#N)C#N,99.9%,103%,90.9%,105%,,,101%,99.3%,112%,114%,108%,104%,102%,105%,99.7%,79%,105%,110%,85.7%
COc1cc(/C=C2\CN(S(=O)(=O)c3ccc(C)cc3)C/C(=C\c3cc(CN4CCOCC4)c(O)c(OC)c3)C2=O)cc(CN2CCOCC2)c1O,-40.2% (active),-15.6% (active),-16% (active),-46.9% (active),-30.3% (active),,-54.3% (active),-25.5% (active),29.1%,-25.7% (active),5.67% (active),7.91% (active),-34.1% (active),-3.63% (active),-40.5% (active),19.4%,10.4%,-87.3% (active),-28.6% (active)
